# Laboratory results from PubChem BioAssay.
# Calls of active or inactive are those of the source. The rule behind the calls is not given here.
# Biological target: Pantothenate synthetase (Mycobacterium tuberculosis (strain ATCC 25618 / H37Rv)) (UniProt P9WIL5)
# Test: Coupled enzyme confirmation of inhibitors against recombinant Mtb PanC (AID 375);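 note: 0% = full reaction with vehicle and 100% = no enzyme background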
# Conditions: coupled enzyme assay; at 10 µM, stronger effect = higher value
# Pantothenate synthetase (Mycobacterium tuberculosis (strain ATCC 25618 / H37Rv)), sequence (P9WIL5 whole entry, looked up): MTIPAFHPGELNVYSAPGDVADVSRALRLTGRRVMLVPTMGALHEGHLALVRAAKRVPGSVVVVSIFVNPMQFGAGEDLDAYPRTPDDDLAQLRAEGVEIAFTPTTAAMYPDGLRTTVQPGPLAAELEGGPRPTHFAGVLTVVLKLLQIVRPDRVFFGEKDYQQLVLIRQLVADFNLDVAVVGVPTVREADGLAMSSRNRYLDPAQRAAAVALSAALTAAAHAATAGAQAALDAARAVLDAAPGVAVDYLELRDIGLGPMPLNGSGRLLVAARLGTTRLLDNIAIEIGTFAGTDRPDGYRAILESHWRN
row,SMILES,inhibition
1,COC(=O)c1cc(OC)c(OCc2cc(C(=O)OC)oc2C)c(OC)c1,2% (inactive)
2,C=CCN1C(=O)CS/C1=C(\C#N)S(=O)(=O)c1ccc(C)cc1,0% (inactive)
3,Cn1c(=O)c2c(nc(SCCCO)n2Cc2ccccc2Cl)n(C)c1=O,3% (inactive)
4,O=C(NCC(c1cccnc1)N1CCOCC1)c1ccco1 (configuration not stated),2% (inactive)
5,Cc1cnn(Cc2ccccc2)c1N,3% (inactive)
6,COc1cccc(Nc2cc(C)nc3ccccc23)c1,1% (inactive)
7,COCc1nnc(NC(=O)c2ccc(NC(C)=O)cc2)s1,2% (inactive)
8,CC1=Nn2c(nnc2-c2ccccn2)SC1,7% (inactive)
9,CCC(C)Nc1nc2c(c(=O)n(C)c(=O)n2C)n1Cc1ccc(F)cc1 (configuration not stated),3% (inactive)
10,Cc1ccc(Nc2nc(CSc3nnc(-c4cccs4)o3)cs2)cc1,0% (inactive)
11,CC1(C)OC(=O)N(c2cccnc2)C1(C)O (configuration not stated),3% (inactive)
12,O=C(Nc1ccc2[nH]c3c(c2c1)CCCC3)c1ccco1,0% (inactive)
13,CCOc1ccccc1NC(=O)C1CCCN1C(=O)OCc1ccccc1 (configuration not stated),0% (inactive)
14,C[C@@H]1C[C@H]2[C@@H]3CCC4=CC(=O)C=C[C@]4(C)[C@@]3(F)[C@@H](O)C[C@]2(C)[C@H]1C(=O)CO,1% (inactive)
15,O=C(CSc1nnnn1-c1ccccc1Cl)Nc1ccc2c(c1)OCCO2,8% (inactive)
16,CCOC(=O)c1c(C)oc2ccc(O)c(CN3CCCCC3)c12,12% (inactive)
17,CCOC(=O)c1c(C)oc2c1c(C(c1ccncc1)N1CCOCC1)c(O)c1ccccc12 (configuration not stated),0% (inactive)
